Z-score and composite z-score data for 13 compounds are collected here from PubChem BioAssay.

Assay [1] can be described thus: HepG2 liver cancer cell viability effects, profiling panel, resazurin fluorescence, 24 h, PK04 Diversity Set (AID 1172). Further: test concentration not given here. The conditions noted are these: higher = more signal.
Assay [2] can be described thus: basal S. cerevisiae growth modulation, no modifier, primary screen, OD600, strain BY4716, 24 h, basal condition (AID 1173). The conditions noted are these: OD600, 24 h, higher = more signal, called active from +8 up or from −8 down.
Assay [3] can be described thus: MM1S myeloma cell viability, profiling panel, resazurin fluorescence, basal, 24 h, PK04 Diversity Set (AID 1174).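 Further: MM1S multiple myeloma cell line; test concentration not given here.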 To be noted: higher = more signal, called active from +8 up or from −8 down.
Assay [4] addresses Dihydroorotate dehydrogenase (quinone), mitochondrial (Plasmodium falciparum (isolate 3D7)) (UniProt Q08210). As to the kind of experiment: PfDHODH enzyme inhibitors, primary screen, biochemical, C-terminal His tag, absorbance 600 nm (AID 1175).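 Further: recombinant parasite enzyme with a five histidine tag at its C terminus; test concentration not given here.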 The conditions noted are these: DCIP absorbance 600 nm, higher = more signal, called active from +8 up or from −8 down.
Assay [5] is described as follows: P. aeruginosa biofilm formation inhibitors, primary screen, strain PAO1, LB-PBS medium, absorbance 600 nm (AID 1176). Further: test concentration not given here. The conditions noted are these: P. aeruginosa PAO1 growth/biofilm, A600, 12 h; higher = more signal.
Assay [6] can be described thus: S. cerevisiae RM11-1a growth modifiers, primary screen, strain RM11-1a, OD600, basal, 24 h (AID 1177).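 Further: cultures grown under basal conditions with no added stressor; test concentration not given here.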 The conditions noted are these: OD600, 24 h, higher = more signal, called active from +8 up or from −8 down.
Assay [7] in a line: E. coli acrAB mutant growth effects, primary screen, E. coli filamentation inducers, strain DRC39, OD650, 24 h (AID 1178).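 Further: growth measured as culture turbidity by optical density at 650 nm; test concentration not given here.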 To be noted: higher = more signal, called active from +8 up or from −8 down.
Assay [8] is described as follows: E. coli acrAB mutant growth effects, primary screen, E. coli filamentation inducers, strain DRC39, OD650, 48 h (AID 1179).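 Further: screen aims at cell division blockers that make cells filament.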 To be noted: E. coli DRC39 delta-acrAB growth, higher = more signal, called active from +8 up or from −8 down.
Assay [9] is described as follows: RPMI8226 myeloma cell viability, profiling panel, resazurin fluorescence, basal, 24 h, PK04 Diversity Set (AID 1180).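 Further: RPMI8826 multiple myeloma cell line at 5000 cells per well; test concentration not given here.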 To be noted: higher = more signal.
Assay [10] deals with E3 ubiquitin-protein ligase XIAP (Homo sapiens) (UniProt P98170). The assay is described as follows: XIAP binders, primary screen, biophysical, small-molecule microarray, fluorescence 635 nm (AID 1181).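 Further: score merges 667 nm emission and signal to noise over triplicate slides.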 To be noted: small-molecule microarray binding, higher = more signal.
Sequence of E3 ubiquitin-protein ligase XIAP (Homo sapiens) (P98170 whole entry, looked up): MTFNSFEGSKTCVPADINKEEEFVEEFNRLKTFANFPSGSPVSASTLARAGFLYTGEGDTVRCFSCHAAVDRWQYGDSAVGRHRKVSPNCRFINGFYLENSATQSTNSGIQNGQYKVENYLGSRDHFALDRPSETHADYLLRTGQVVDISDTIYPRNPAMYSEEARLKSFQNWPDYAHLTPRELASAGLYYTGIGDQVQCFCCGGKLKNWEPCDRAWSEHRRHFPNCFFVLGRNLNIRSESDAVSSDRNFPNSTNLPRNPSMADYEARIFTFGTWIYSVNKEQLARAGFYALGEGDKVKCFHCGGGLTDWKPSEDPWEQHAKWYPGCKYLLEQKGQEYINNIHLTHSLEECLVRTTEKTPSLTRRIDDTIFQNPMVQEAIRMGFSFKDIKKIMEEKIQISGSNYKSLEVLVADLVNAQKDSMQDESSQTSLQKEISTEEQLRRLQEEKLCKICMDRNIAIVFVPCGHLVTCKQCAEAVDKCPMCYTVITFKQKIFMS

Each structure is given as a SMILES string. Activity calls are given as the source filed them. Unless noted, how the calls were made is not given here.

Sequence of Dihydroorotate dehydrogenase (quinone), mitochondrial (Plasmodium falciparum (isolate 3D7)) (Q08210 whole entry, looked up): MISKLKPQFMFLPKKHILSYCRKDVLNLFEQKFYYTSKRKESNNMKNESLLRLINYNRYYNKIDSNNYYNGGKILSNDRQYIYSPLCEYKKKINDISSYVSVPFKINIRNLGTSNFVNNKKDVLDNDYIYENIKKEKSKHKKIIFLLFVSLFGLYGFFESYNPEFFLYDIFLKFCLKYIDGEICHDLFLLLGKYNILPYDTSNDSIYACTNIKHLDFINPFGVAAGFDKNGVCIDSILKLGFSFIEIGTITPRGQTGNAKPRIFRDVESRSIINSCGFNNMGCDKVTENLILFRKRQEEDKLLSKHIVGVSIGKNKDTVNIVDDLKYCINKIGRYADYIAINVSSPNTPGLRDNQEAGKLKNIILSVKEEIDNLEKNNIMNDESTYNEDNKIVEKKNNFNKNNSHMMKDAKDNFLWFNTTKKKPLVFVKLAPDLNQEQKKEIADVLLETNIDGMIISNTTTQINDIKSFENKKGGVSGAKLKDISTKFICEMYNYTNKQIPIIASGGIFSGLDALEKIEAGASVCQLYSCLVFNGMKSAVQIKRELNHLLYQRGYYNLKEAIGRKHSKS

Turning to `O=C1CSC(c2cccc([N+](=O)[O-])c2)N1c1ccccc1` (stereo not given), the z-score in [1] was 0.0598; in assay [2], 0.483 (inactive); in assay [3], -0.0906 (inactive); in [5], 0.199 (inactive); in [6] it was 0.468 (inactive); in [7], 0.869 (inactive). In addition, the figures for the z-score in assay [8] and in [9] were 0.869 (inactive) and 0.407, respectively. The composite z-score in assay [4] is -0.861 (inactive); in assay [10], -0.0056.
Regarding `O=C1N(CCS(=O)(=O)c2ccccc2)c2ccccc2[C@H]2OC(c3ccc(OCCCO)cc3)=N[C@@]12CCS(=O)(=O)c1ccccc1`, the z-score in assay [1] is 0.248; in assay [2] it was 2.94 (inactive); in assay [3], 0.685 (inactive); in assay [5], 0.591 (inactive); in assay [6], 3.96 (inactive); in assay [7], 2.37 (inactive). Further, the z-score was 1.04 (inactive) in assay [8] and 0.488 in assay [9]. Further, the composite z-score in assay [4] was 0.761 (inactive); in assay [10], 0.0197.
As for `COc1ccc(C#Cc2ccc3c(c2)[C@]2(C(=O)N3)[C@H](c3ccc(OCCO)cc3)N3[C@H](c4ccccc4)[C@H](c4ccccc4)OC(=O)[C@H]3[C@@H]2C(=O)N2CCN(c3ncccn3)CC2)cc1`, the z-score was 1.45 in assay [1]; 1.56 (inactive) in [2]; 1.48 (inactive) in assay [3]; 1.66 (inactive) in [5]; 1.92 (inactive) in assay [6]; 0.101 (inactive) in [7]. Further, the z-score in assay [8] was -0.344 (inactive); in assay [9], 1.61. Also, the composite z-score in [4] was -1.7 (inactive); in [10], 0.16.
For the compound `COCC(=C=CC[C@@H](O)c1ccccc1OCCO)C[C@@H](O)c1ccccn1`, the z-score in [1] is -0.415; in assay [2], -1.42 (inactive); in assay [3], -0.249 (inactive); in [5] it was 0.354 (inactive); in [6] it was -0.572 (inactive); in assay [7], -0.268 (inactive). Moreover, the z-score in assay [8] was -0.268 (inactive); in [9], -0.348. The composite z-score in assay [4] was -10.8 (active); in assay [10], -0.0541.
With `CC(C)C[C@@H]1NC(=O)[C@@]23C(=O)N[C@@H](Cc4ccccc4)C2[C@H](C)[C@@]2(C)O[C@H]2C3/C=C/C/C=C\CNC(=O)[C@@H]2CCCN2C1=O` (stereo not given in full), the z-score in assay [1] was -0.462; in assay [2], -0.47 (inactive); in assay [3], 0.17 (inactive); in assay [5], 0.577 (inactive); in assay [6], -0.0014 (inactive); in assay [7], -0.536 (inactive). Besides, the figures for the z-score in [8] and in assay [9] were -0.146 (inactive) and -0.39, respectively. Moreover, the composite z-score was -0.487 (inactive) in [4] and -0.207 in assay [10].
For `C=CCOC(=O)[C@@H]1[C@H]2C(=O)O[C@H](c3ccccc3)[C@H](c3ccccc3)N2[C@H](c2ccc(OCCOC(=O)[C@H]3C[C@H]4C(=O)N[C@@H](Cc5ccccc5)C(=O)N4[C@H]3c3cccc(OCCO)c3)cc2)[C@@]12C(=O)Nc1ccc(I)cc12`, the z-score is -0.208 in assay [1]; -0.215 (inactive) in [2]; -1.94 (inactive) in assay [3]; 0.199 (inactive) in assay [5]; 2.13 (inactive) in [6]; -0.847 (inactive) in assay [7]. The z-score was 0.573 (inactive) in [8] and -1.01 in assay [9]. The composite z-score in [4] was -3.73 (inactive); in assay [10] it was -0.128.
As for `O=C(O)[C@@]1(Cc2ccccc2)COC(c2ccc(OCCCO)cc2)=N1`, the z-score in [1] was 0.0838; in assay [2], 1.02 (inactive); in assay [3], 0.296 (inactive); in assay [5], 0.274 (inactive); in assay [6] it was 1.4 (inactive); in assay [7] it was 1.58 (inactive). For the same compound, the figures for the z-score in assay [8] and in [9] were 0.466 (inactive) and 0.318, respectively. Also, the composite z-score in [4] is 1.75 (inactive); in [10] it was 0.33.
For `C=CCNC(=O)[C@H]1[C@@H]2C(=O)O[C@@H](c3ccccc3)[C@@H](c3ccccc3)N2[C@@H](c2ccc(OCCO)cc2)[C@]12C(=O)N(C(=O)OCCOC)c1ccc(C#CC3=CCCCC3)cc12`, the z-score in assay [1] was 0.293; in assay [2], 0.567 (inactive); in assay [3], -0.344 (inactive); in [5], 2.06 (inactive); in assay [6] it was 1.45 (inactive); in [7] it was -0.178 (inactive). The z-score in assay [8] is 0.215 (inactive); in [9], 0.136. Further, the composite z-score in assay [4] was -0.91 (inactive); in [10], -0.0727.
Turning to `CCC[C@@H]1C[C@@]1(CCC)[C@@H](NC(=O)c1cccs1)c1ccc(Cl)cc1`, the z-score is 1.82 in assay [1]; -0.779 (inactive) in [2]; 1.19 (inactive) in [3]; 0.852 (inactive) in [5]; 0.235 (inactive) in assay [6]; 0.279 (inactive) in assay [7]. The results for the z-score in [8] and in [9] were 0.372 (inactive) and 2.95, respectively. The composite z-score in assay [4] was -0.118 (inactive); in [10], -0.193.
`CCOC(=O)C1=CCC(c2cccc(Cl)c2)O1` (stereo not given): the z-score was 0.482 in [1]; -4.22 (inactive) in assay [2]; 0.402 (inactive) in [3]; 0.601 (inactive) in [5]; -1.6 (inactive) in [6]; 0.484 (inactive) in [7]. Moreover, the z-score is -0.16 (inactive) in [8] and -0.0798 in assay [9]. For the same compound, the results for the composite z-score in assay [4] and in [10] were -0.863 (inactive) and 0.19, respectively.
As for `COc1cc(C(O)C2C=CC3C(=O)N(C)C(=O)C3N2NC(=O)OC(C)(C)C)cc(OC)c1OC` (stereo not given), the z-score in assay [1] is -1.22; in assay [2], 1.74 (inactive); in assay [3], -0.976 (inactive); in [5] it was 0.847 (inactive); in [6], 0.796 (inactive); in [7], -1.01 (inactive). In addition, the z-score in assay [8] was -0.503 (inactive); in [9], -1.24. For the same compound, the composite z-score is 0.0277 (inactive) in [4] and 0.085 in assay [10].
For `[N-]=[N+]=Nc1ccccc1C[C@]1(C(=O)NCCN2CCOCC2)N=C(c2ccc(OCCCO)cc2)O[C@H]1c1ccccc1N=[N+]=[N-]`, the z-score is -1.31 in assay [1]; -4.84 (inactive) in assay [2]; -1.83 (inactive) in assay [3]; -0.596 (inactive) in assay [5]; -0.505 (inactive) in [6]; -0.0345 (inactive) in assay [7]. For the same compound, the z-score in assay [8] was 1.31 (inactive); in [9], -2.13. Besides, the figures for the composite z-score in assay [4] and in assay [10] were -0.695 (inactive) and 0.0402, respectively.
Turning to `COC(=O)c1c(CC[C@@H](CO)NC(=O)N[C@@H](C)Cn2cc(C3(O)CCCC3)nn2)oc(C(C)=O)c1C(=O)OC`, the z-score in [1] was -1.1; in [2], -0.724 (inactive); in assay [3], -0.345 (inactive); in [5], 0.0793 (inactive); in [6] it was -0.429 (inactive); in assay [7] it was -0.0257 (inactive). Besides, the z-score in assay [8] is -0.687 (inactive); in [9], -0.88. The composite z-score was -3.31 (inactive) in assay [4] and -0.184 in assay [10].
